Legend:
[1] = system: AAK1; conditions: concentration: 1 μM, replicates: in singlicate; n = 1
[2] = system: ABL1-nonphosphorylated; conditions: concentration: 1 μM, replicates: in singlicate; n = 1
[3] = system: ABL1-phosphorylated; conditions: concentration: 1 μM, replicates: in singlicate; n = 1
[4] = system: ABL2; conditions: concentration: 1 μM, replicates: in singlicate; n = 1
[5] = system: ACVR1B; conditions: concentration: 1 μM, replicates: in singlicate; n = 1
[6] = system: ACVR1; conditions: concentration: 1 μM, replicates: in singlicate; n = 1
[7] = system: ACVR2A; conditions: concentration: 1 μM, replicates: in singlicate; n = 1
[8] = system: ACVR2B; conditions: concentration: 1 μM, replicates: in singlicate; n = 1
[9] = system: ACVRL1; conditions: concentration: 1 μM, replicates: in singlicate; n = 1
[10] = system: T1, ADCK3; conditions: concentration: 1 μM, replicates: in singlicate; n = 1
T1 construct: gene CABC1

[11] = system: ADCK4; conditions: concentration: 1 μM, replicates: in singlicate; n = 1
[12] = system: AKT1; conditions: concentration: 1 μM, replicates: in singlicate; n = 1
[13] = system: AKT2; conditions: concentration: 1 μM, replicates: in singlicate; n = 1
[14] = system: AKT3; conditions: concentration: 1 μM, replicates: in singlicate; n = 1
[15] = system: ALK; conditions: concentration: 1 μM, replicates: in singlicate; n = 1
[16] = system: T2, AMPK-alpha1; conditions: concentration: 1 μM, replicates: in singlicate; n = 1
T2 construct: gene PRKAA1

[17] = system: T3, p38-alpha
T3 construct: gene MAPK14

[18] = system: T4, p38-beta
T4 construct: gene MAPK11

[19] = system: ZAK
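Throughout, for %Inh: KINOMEscan kinase panel screen.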
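Throughout, for Kd: kd values determined as follow-up on hits from a single-replicate KINOMEscan panel screen.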

Compound	%Inh [1]	%Inh [2]	%Inh [3]	%Inh [4]	%Inh [5]	%Inh [6]	%Inh [7]	%Inh [8]	%Inh [9]	%Inh [10]	%Inh [11]	%Inh [12]	%Inh [13]	%Inh [14]	%Inh [15]	%Inh [16]	Kd [17]	Kd [18]	Kd [19]
CN1c2ccc(NCc3ccc(F)cc3)cc2-c2c(cnn2C)S1(=O)=O	0%	21%	9%	0%	0%	0%	0%	0%	7%	10%	0%	4%	7%	0%	13%	0%	–	–	–
NS(=O)(=O)c1cccc(-c2ccc3nccc(-c4cccc(S(N)(=O)=O)c4)c3c2)c1 [GW867253]	27%	36%	15%	0%	0%	0%	0%	0%	0%	0%	10%	2%	0%	10%	0%	0%	–	–	–
Cn1cc(-c2ccc3c(c2)CCN3C(=O)Cc2ccccc2Cl)c2c(N)ncnc21 [GSK2608885]	25%	95.9%	23%	85%	0%	0%	0%	13%	3%	1%	88%	0%	0%	0%	0%	2%	–	–	–
COc1cc(Nc2nccc(N3CCC(NC(=O)c4cccc(NC(C)=O)c4)C3)n2)cc(OC)c1OC (stereo not drawn) [GSK1379754]	76%	0%	0%	13%	0%	63%	17%	18%	0%	10%	36%	0%	0%	0%	29%	8%	–	–	–
N#Cc1c(N2CCOCC2)sc(-c2ccn[nH]2)c1-c1ccc(Cl)cc1	70%	42%	0%	9%	15%	0%	0%	0%	0%	12%	0%	0%	0%	0%	0%	9%	–	–	–
Fc1ccc(-c2ncn(CCCN3CCOCC3)c2-c2cccnc2)cc1 [SB-211743]	0%	30%	34%	0%	0%	2%	0%	0%	6%	1%	0%	0%	0%	10%	0%	4%	–	–	–
CCn1cnc2c(N)ncnc21 [GW345098]	0%	33%	35%	12%	0%	7%	0%	0%	8%	19%	0%	0%	0%	0%	0%	29%	–	–	–
O=c1cc(N2CCOCC2)nc2n(Cc3cccc(F)c3)ccn12 [GSK2297430]	5%	0%	0%	2%	0%	1%	6%	0%	14%	9%	0%	0%	9%	0%	8%	5%	–	–	–
O=C(NOCC1CC1)c1ccc(F)c(F)c1Nc1ccc(I)cc1Cl	0%	0%	0%	0%	0%	0%	0%	0%	0%	0%	0%	0%	0%	0%	0%	0%	–	–	–
Nc1nc(-c2ccc3c(N)n[nH]c3c2)cc(N2CCCC2)n1 [GSK2227430]	17%	0%	0%	0%	0%	0%	0%	0%	0%	0%	2%	0%	3%	0%	4%	0%	–	–	–
Cc1cccc(-c2nc(-c3ccc(S(C)(=O)=O)cc3)sc2-c2ccncc2)c1	8%	0%	0%	29%	0%	0%	0%	0%	0%	0%	0%	0%	20%	0%	5%	1%	0.54 µM	–	–
Cc1ccc(C(=O)NCC(N)=O)cc1-n1c(C)cc(OCc2ccc(F)cc2F)c(Br)c1=O	0%	57%	33%	27%	11%	11%	0%	4%	28%	27%	2%	29%	19%	0%	0%	30%	0.00023 µM	0.01 µM	–
COc1cc2c(cc1OCCN1CCN(C)CC1)ncc1c3ccc(C#N)cc3[nH]c21	96.2%	82%	69%	6%	0%	0%	10%	0%	0%	0%	3%	0%	18%	0%	0%	10%	–	–	–
CCc1nc(-c2cccc(C)c2)c(-c2ccnc(NCc3ccccc3)c2)s1	10%	35%	7%	21%	0%	0%	11%	0%	0%	15%	0%	4%	22%	0%	0%	3%	0.15 µM	–	–
Cc1nnc(-c2ccc(C)c(-c3ccc(C(=O)Nc4ccc(NS(C)(=O)=O)cc4)cc3)c2)o1 [GW702865]	0%	0%	0%	0%	0%	0%	0%	0%	0%	20%	14%	0%	12%	0%	6%	17%	0.14 µM	–	–
COc1ccc(CNC(=O)NC2CCN(c3ccnc(Nc4ccc(OC)cc4)n3)C2)cc1 (stereo not drawn) [GSK1379727]	0%	0%	0%	2%	0%	0%	0%	0%	0%	3%	59%	0%	0%	0%	28%	0%	–	–	–
Cl.Nc1ncnc2occ(-c3ccc(NC(=O)Nc4cc(C(F)(F)F)ccc4F)cc3)c12 [SB-707548]	0%	99.1%	50%	81%	0%	1%	81%	2%	0%	10%	28%	0%	0%	0%	75%	5%	–	–	–
Cn1ccc2ncnc(Oc3ccc(NC(=O)Nc4ccncc4)c(Cl)c3)c21	0%	31%	3%	0%	23%	0%	0%	0%	4%	0%	0%	9%	14%	0%	0%	0%	–	–	–
O=C(NCCNc1ccnc(Nc2ccc(F)cc2)n1)c1cc2ccccc2s1 [GSK1379874]	0%	0%	0%	7%	0%	9%	0%	0%	0%	0%	27%	0%	0%	0%	5%	0%	–	–	> 10 µM
Cc1c2ccc(N(C)c3ccnc(Nc4cccc(S(N)(=O)=O)c4)n3)cc2nn1Cc1ccccc1.Cl.Cl [GW787226]	2%	98.4%	61%	71%	6%	0%	0%	0%	12%	0%	0%	0%	0%	0%	0%	17%	–	–	–
O=C(NCCCN1CCOCC1)c1cccc(Nc2nccc(Nc3ccc(Oc4ccccc4)cc3)n2)c1 [GW663929]	8%	73%	45%	47%	0%	14%	0%	5%	0%	15%	36%	0%	11%	0%	7%	0%	–	–	–
COc1ccc(Nc2nccc(N3CCC(NC(=O)Nc4cc(C)ccc4C)C3)n2)cc1 (stereo not drawn) [GSK1379741]	17%	0%	0%	14%	0%	0%	0%	0%	0%	0%	32%	0%	10%	0%	25%	0%	–	–	–
c1ccc(-c2n[nH]cc2-c2ccnc3ccccc23)nc1 [GW271431]	16%	14%	1%	16%	79%	46%	2%	75%	0%	20%	24%	0%	2%	0%	19%	19%	–	–	–
CCc1ccnc(/C=C/c2n[nH]c3cc(Sc4ccccc4C(=O)NC)ccc23)c1	22%	98%	89%	76%	3%	0%	0%	0%	0%	0%	0%	0%	0%	8%	11%	0%	–	–	–

— article PMC5540273 (PLoS ONE, 2017)
